# Laboratory results from PubChem BioAssay AID652054 (National Center for Advancing Translational Sciences (NCATS), 2013).
# In all, about 360,000 compounds went through this assay and about 9,100 (2.5%) were called active. Not shown: some 4% with an inconclusive outcome. What follows is part of a selection rich in actives, with near analogues and random picks from the rest. Values without a mark were called inactive. No stated cut-off is given here; in the data, active means max response below about -50%; inconclusive means no clear call, values can overlap the other calls; inactive means above that.
# Biological target: D(3) dopamine receptor (Homo sapiens) (UniProt P35462)
# Sequence (P35462 whole entry, looked up): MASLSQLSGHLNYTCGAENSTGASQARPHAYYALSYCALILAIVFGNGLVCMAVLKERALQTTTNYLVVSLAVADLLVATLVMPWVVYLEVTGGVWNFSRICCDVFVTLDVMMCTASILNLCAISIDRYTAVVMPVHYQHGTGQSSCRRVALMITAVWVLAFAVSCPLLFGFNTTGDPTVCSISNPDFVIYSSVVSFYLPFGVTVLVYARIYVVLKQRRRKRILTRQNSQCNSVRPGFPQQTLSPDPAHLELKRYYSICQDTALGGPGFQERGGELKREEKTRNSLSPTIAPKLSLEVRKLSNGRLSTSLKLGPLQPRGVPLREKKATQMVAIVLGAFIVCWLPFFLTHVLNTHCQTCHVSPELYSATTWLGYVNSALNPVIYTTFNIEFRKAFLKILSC
# Assay: qHTS of D3 Dopamine Receptor Antagonist: qHTS
# Conditions: D3R cells, DiscoveRx beta-arrestin luminescence, antagonist mode; active compounds read low
# Procedure, shortened: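 Cells plated overnight at 1500 cells/well, then exposed to library compounds with dopamine controls for 90 minutes at 37 degrees C. DiscoveRx reagent added for 30–60 minutes at room temperature; luminescence read, quantitative HTS format.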
# On the % scale 0 is the no-effect control and ±100 the full control effect.
row,Structure (SMILES),"max response, negative = inhibition"
1,O=C(O)c1ccccc1/C=N/Nc1ccc(S(=O)(=O)Nc2ccc(Cl)cc2)cc1[N+](=O)[O-],6.67%
2,CN(C)c1cccc(NC(=O)c2ccc(-c3ccc(F)c(F)c3)c3ccoc23)c1,-0.987%
3,Cc1cccc(CN2CCN(Cc3cnn(-c4ccccc4F)c3)CC2CCO)n1 (stereo not drawn),-69% (active)
4,CC1CN(C(=O)CCC(=O)NCCCN2CCC(Cc3ccccc3)CC2)c2cc(Cl)ccc2O1 (stereo not drawn),-69.6% (active)
5,CCOc1cc(/C=N/Nc2cc(C)nc3ccc(C)cc23)ccc1O,3.59%
6,CCC1CCCCN1C(=S)Nc1ccc(C(C)=O)cc1 (stereo not drawn),4%
7,O=C(NCCc1ccccc1)/C(=C\c1ccc([N+](=O)[O-])cc1)NC(=O)c1ccccc1,9%
8,Cc1ccc(N(C(=O)c2ccc(S(=O)(=O)N(C)C)cc2)C2C=CS(=O)(=O)C2)cc1 (stereo not drawn),-16.5%
9,CN1CCN(c2ccc([N+](=O)[O-])c(Sc3nc4ccccc4[nH]3)c2)CC1,-91.8% (active)
10,Cc1cc(C)c(OCCN2CC(C)OC(C)C2)c(Br)c1 (stereo not drawn),-21.2%
11,CN(c1ccc(C(=O)N2CCc3ccccc3C2)cc1)S(C)(=O)=O,30.4%
12,CC(=O)Nc1ccc(N2C(=O)C3C4C=CC(CC4)C3C2=O)cc1 (stereo not drawn),3.35%
13,CC(=O)Nc1cc(-c2ccccc2F)cn2c(-c3cccc(C(F)(F)F)c3)cnc12,-2.07%
14,O=C(CN1CCN(Cc2ccccc2)CC1)NC(c1ccccc1)c1ccccc1,-9.3%
15,COCCNC(=O)C1CCCN(Cc2ccccc2Cl)CC1 (stereo not drawn),57.8%
16,CCN(CC)CCOCCOc1ccc(Cl)c2ccccc12,-29.6%
17,O=C(CCN1CCCCC1)Nc1ccc(F)c(F)c1,15.9%
18,Nc1cccc(-c2cncc(N3CCN(Cc4ccccn4)CC3)n2)c1,-4.86%
19,O=c1[nH]c(CSc2ncc(-c3ccc(F)cc3)n2Cc2ccco2)nc2ccccc12,11.8%
20,O=C(CC[C@H]1O[C@@H](n2ccc(=O)[nH]c2=O)[C@H](O)[C@@H]1O)N[C@H](Cc1ccccc1)C(=O)NCc1ccco1,23.3%
21,CS(=O)(=O)/C(C#N)=C/c1cccn1S(=O)(=O)c1ccc([N+](=O)[O-])cc1,-13.9%
22,CN1CCN(C2Cc3ccc(Cl)cc3Sc3ccc(F)cc32)CC1 (stereo not drawn),-88% (active)

row,Structure (SMILES),"max response, negative = inhibition"
1,O=C1NC[C@H](CCCCN2C[C@H](Cc3ccc(O)cc3)N(CCc3ccccc3)C(=O)C2=O)N(CCc2ccccc2)C1=O,4.98%
2,CCCCc1ccc(S(=O)(=O)NC(=O)C2(C)CCN2C(=O)c2ccccc2)cc1 (stereo not drawn),0.751%
3,Cc1cccc(NC(=S)NCc2ccc3[nH]c4c(c3c2)CCCC4)c1,-3.36%
4,O=C(C[C@H]1CC[C@H]2[C@@H](COC[C@H](O)CN2C(=O)c2ccccn2)O1)N1CCN(c2ccccc2)CC1,-25.4%
5,C[C@H](CO)N1C[C@H](C)[C@@H](CN(C)C(=O)c2cnccn2)Oc2ncc(Br)cc2C1=O,-23.4%
6,CC(=NNC(=S)N1CCCCCC1)c1ccccn1,18.7%
7,Cc1ccc([N+](=O)[O-])cc1S(=O)(=O)N1CCCN(C)CC1,-7.78%
8,Cc1ccccc1CN1C(=O)CSCC1(C)C(=O)Nc1c(C)cccc1C (stereo not drawn),4.29%
9,Cc1ccccc1C(OCCN(C)C)C1CCCCC1 (stereo not drawn),-100% (active)
10,COC(=O)c1ccc2nc(-c3ccc(C)cc3)c(Cc3ccc(OC)cc3C)n2c1,0.363%
11,Cc1c(C(=O)NCC2CC2)sc(=O)n1Cc1cccc(F)c1,11.5%
12,CCC(C)(C)n1nnnc1C(c1cccs1)N1CCN(Cc2ccccc2)CC1 (stereo not drawn),-56.8% (active)
13,COc1cc(/C=N/n2c(C)n[nH]c2=S)ccc1OCc1ccccc1,4.09%
14,Cc1ccc(C(=O)Nc2c(-c3ccccc3)[nH][nH]c2=O)cc1,-20.8%
15,Cc1sc2ncnc(SCC(=O)NC3CCS(=O)(=O)C3)c2c1C (stereo not drawn),-20.5%
16,COc1ccc(-c2cc(NC=O)c3ncc(-c4cc(OC)c(OC)c(OC)c4)n3c2)c(OC)c1,36.6%
17,COc1cccc(C(O)c2nc(-c3ccc(C)c(C)c3)cs2)c1 (stereo not drawn),0%
18,Cc1cccc(-n2c(O)c(C=Nc3ccccc3N)c(=O)[nH]c2=O)c1,-114% (active)
19,Cc1nnc(SCC(=O)NNC(=O)c2ccc(Cl)cc2)n1CC1CCCO1 (stereo not drawn),-18.7%
20,CC1CCCCN1S(=O)(=O)c1ccc(C(=O)Nc2nnc(-c3cccs3)o2)cc1 (stereo not drawn),-63.3% (active)
21,Cc1cc(Br)cn2c(Cc3ccccc3C(F)(F)F)c(C3CCCCC3)nc12,-18.2%
